# Source: PubChem
# Hits are enriched below; roughly 2.1% of the tested compounds scored in any of these assays.
# IEC-6 tox: kills IEC-6 intestinal cells in KLF5 counter-screen | AID 1825 | inhibition, % at 5 µM | 290,000 tested, 0.78% active | IEC-6 cytotoxicity, luminescence viability; in the data active = inhibition above about 22%;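 also: 0% = plate median of test compound wells and 100% = cytotoxic reference compound wells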
# BaF3 parental: reduces parental Ba/F3 cell viability, JAK2V617F counter-screen; CellTiter-Glo ATP luminescence; AID 1486; inhibition, % at 5.6 µM; 220,000 tested, 1.1% active;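 active = inhibition above a per-campaign cutoff, the mean inhibition of all tested compounds plus 3 SD, cut at about 27% in these data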;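 also: 0% = DMSO wells and 100% = JAK Inhibitor I control wells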
# APP transl inh: APP translation inhibition; inhibition, % at 2 µM; AID 1285; 190,000 tested, 0.82% active; SH-SY5Y APP 5'UTR-luciferase reporter, luminescence;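 active = inhibition above a set limit, derived from the sample mean plus 3 SD, cut at about 45% in these data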
# KLF5 inh: kruppel-like factor 5 inhibition | inhibition, % at 5 µM | DLD-1 KLF5 promoter-luciferase reporter, luminescence | 290,000 tested, 0.23% active | AID 1700;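 active = inhibition above a per-plate limit of that plate's mean compound inhibition plus 3 SD, cut at about 60% in these data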;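 also: 0% = DMSO wells and 100% = LY294002 at 200 µM; higher means less KLF5 promoter-driven luciferase light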
# aSyn UTR inh: MLPCN primary screen, SNCA 5' untranslated region. alpha-synuclein 5'UTR reporter, inhibitor activity. inhibition, % (tested at 7.5 µM). 300,000 tested, 0.82% active. AID 1813; in the data active = inhibition above about 60%;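 also: H4 neuroglioblastoma cells stably carrying SNCA 5'UTR luciferase fusion; 0% = DMSO wells and 100% = positive control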
# Ba/F3 V617F tox: lowers viability of Ba/F3 cells expressing EpoR and JAK2V617F. ATP luminescence. inhibition, % at 5.6 µM. 220,000 tested, 1.1% active. AID 1446;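 active = inhibition above the campaign mean plus 3 SD over all tested compounds, cut at about 24% in these data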;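 also: cytokine-independent growth of Ba/F3 cells driven by EpoR plus mutant JAK2; 0% = DMSO-treated cells and 100% = JAK inhibitor I control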
# The depositor's hits bear a star; ? = inconclusive; · = not tested or not shown.
SMILES,IEC-6 tox,BaF3 parental,APP transl inh,KLF5 inh,aSyn UTR inh,Ba/F3 V617F tox
COc1ccc(C(=O)N2CCN(C(=O)c3cc(OC)c(OC)c(OC)c3)CC2)cc1,-7,5,-14,1,-10,-3
Cc1cc(OCC[N+]2(C)CCCCC2)nc2ccccc12,-9,48*,·,-32,-8,50*
Cc1nn(C)c(C)c1/C=N/NC(=O)C(C)(C)Oc1ccc(Cl)cc1,-1,4,-6,-17,16,-5
Cc1cccc(N2CC(O)(c3cccs3)[N+]3=C2CCCC3)c1C (stereo unspecified),8,36*,-5,-9,1,24*
CCC1(C)N=C(N)Nc2nc3cc(C)c(C)cc3n21 (stereo unspecified),-5,85*,·,-13,-2,73*
CC(=O)N1CCc2cc(S(=O)(=O)NCCCN3CCN(Cc4ccccc4)CC3)ccc21,-4,6,63*,-18,17,-1
Oc1c(N=Nc2ccccn2)ccc2ccccc12,12,4,82*,9,74*,12
COc1ccc(/C=C2/CCc3ccccc3C2=O)cc1OC,-2,6,-101,-6,-18,0
Cc1ccc(C#CC[N+](C)(C)CC#Cc2ccccc2)cc1,2,68*,10,0,29,85*
COc1ccc(OC)c(NC(=O)COC(=O)CSc2ccc(Cl)cc2)c1,0,6,15,-20,7,-1
CCOc1ccc(/C=N/NC(=O)c2[nH]ncc2Br)c(O)c1,29*,7,-24,-16,19,21
Cc1ccc(-n2c(-c3ccccc3)c[nH]c2=S)cc1,-7,2,-11,-8,-2,-1
COc1ccc(C2(O)CN(c3ccc(C)cc3)C3=[N+]2CCCC3)cc1 (stereo unspecified),-4,34*,2,9,13,17
O=C(CC(=O)Nc1cccc(Cl)c1Cl)Nc1cccc(Cl)c1Cl,10,·,·,-3,10,·
CC1Cc2ccccc2N1S(=O)(=O)c1cccc(C(=O)NCCCO)c1 (stereo unspecified),2,2,-6,-19,6,0
O=C(NC1C2CC3CC(C2)CC1C3)c1ccc(Br)o1 (stereo unspecified),4,·,·,-25,14,·
Cc1ccccc1C1=NC(C(F)(F)F)(C(F)(F)F)c2c(n(C)c(=O)n(C)c2=O)N1,5,6,-18,-3,-3,3
Cc1cc(C(=O)CN2C(=O)c3ccccc3S2(=O)=O)c(C)n1-c1ccccc1,-2,6,35,3,120*,1
Cc1ccc(NC(=O)c2ccc(S(=O)(=O)NCc3cccnc3)cc2)c(C)c1,-2,·,·,-14,-5,·
O=C(NC(=S)Nc1ccc(F)cc1)C1CCCCC1,-2,·,·,-88,-63,·
CC(Oc1cccc2c1OC(C)(C)C2)C(=O)O (stereo unspecified),0,0,67*,-41,-4,0
Cc1ccc(OCC(=O)Nc2cc(C(=O)O)cc(C(=O)O)c2)cc1C,-4,7,0,-20,26,0
Cc1cccc(N2Cc3ccc(Br)cc3C2)c1,·,·,·,·,-125,·
COc1ccc(C(=O)/C=C/C(=O)N(Cc2ccccc2)C(C(=O)NC2CCCCC2)c2ccncc2)c(O)c1 (stereo unspecified),0,6,8,-18,22,0
COc1ccc(OC)c(N(CC(=O)NCC2CCCO2)S(=O)(=O)c2ccccc2)c1 (stereo unspecified),-10,·,·,-16,-10,·
SMILES,IEC-6 tox,BaF3 parental,APP transl inh,KLF5 inh,aSyn UTR inh,Ba/F3 V617F tox
Cc1n(Cc2ccccc2)c2ccccc2[n+]1Cc1ccccc1,0,·,·,-14,-22,·
CC(=O)Nc1ccc(NC(=O)c2cc(C)nn2-c2ccccc2)cc1,-2,6,10,-23,-8,1
O=C(OCn1ncc(Br)c(Br)c1=O)c1c(F)cccc1F,11,67*,96*,-39,?,74*
CCCCCCCC1CC(CSc2ncn[nH]2)OC1=O (stereo unspecified),5,0,49*,-21,19,-1
CCc1n(CC(O)COCC2CC=CCC2)c2ccccc2[n+]1C (stereo unspecified),0,35*,-2,-27,11,26*
Cc1ccc2nc(NC(=O)CSCC(=O)OCC(=O)c3ccccc3)sc2c1,-5,1,21,4,62*,-3
CC1CCC(C(C)C)C(OC(=O)Cn2c(-c3ccc(Br)cc3)[n+](C)c3ccccc32)C1 (stereo unspecified),2,87*,-15,-3,7,101*
COc1ccc(NC(=S)N2CCNC(=O)C2CC(=O)Nc2ccc(C)cc2)cc1 (stereo unspecified),5,-2,-8,-52,18,-2
Cc1cn(-c2cc(C(=O)Nc3ccc(C)c(NC(=O)C(=O)c4c[nH]c5ccccc45)c3)cc(C(F)(F)F)c2)cn1,·,·,·,·,66*,·
Cc1ccc(-n2[nH]c(=O)c(-c3ccccn3)c2C)cc1,6,1,-3,-181,97*,-2
CCS(=O)(=O)c1ccc(N=Nc2ccc(O)c3ncccc23)c(OC)c1,-9,8,63*,-13,78*,0
Cc1nn(-c2ccc(Cl)cc2)c(=O)c2ccccc12,3,8,-62,-77,-85,0
CC1(C)Cc2c(sc(NC(=O)C(=O)NCCCN3CCOCC3)c2C#N)CO1,3,·,·,-17,1,·
Cc1ccc2nc(NC(=O)C3CCN(S(=O)(=O)c4cc([N+](=O)[O-])ccc4Cl)CC3)sc2c1,2,38*,9,14,-5,37*
O=C(NNc1nc(-c2ccccc2)cs1)c1cccs1,-1,-3,·,3,-3,-2
CC(=O)NS(=O)(=O)c1ccc(NC(=O)CCC2CCCC2)cc1,5,3,52*,-9,7,0
Cc1ccc(NC(=O)c2cc(N3C(=O)C=CC3=O)ccc2N2CCOCC2)cc1,0,6,77*,-24,12,-3
Cc1ccc(OCC(=O)Nc2ccc(NC(=O)c3ccccc3)c(C)c2)cc1,3,·,·,-8,·,·
CC(=O)OCCNc1cc(Sc2nc3ccccc3[nH]2)c2nonc2c1[N+](=O)[O-],1,3,79*,-22,-23,0
Brc1ccc2c(c1)C(C1=NCCN1)c1ccccc1CS2 (stereo unspecified),67*,66*,94*,59,42,74*
COCCNC(=O)COc1ccc(C)cc1C(=O)c1cc(C#N)c(=O)n(C2CC2)c1,5,11,17,-16,-7,5
CCN(Cc1ccccc1)c1ccc(/C=N/N=C(N)N)cc1,0,7,23,-30,94*,3
Cn1cc(/C=C/c2cc[n+](C)cc2)c2cc(F)ccc21,4,·,·,-8,23,·
CC(C)(C)c1cc(C(=O)N/N=C/c2ccccc2O)n(-c2ccccc2)n1,0,0,66*,-12,62*,-5
CCOC(=O)c1cnc(-n2nc(C)cc2C)nc1NNc1nc(-c2ccccc2)cc(-c2ccccc2)n1,-5,4,23,2,82*,0
CCCCN(C(=O)CSCc1c(C)noc1C)c1c(N)n(CCCC)c(=O)[nH]c1=O,·,·,·,·,-6,·
CC(C)(CO)NC(=O)Nc1ccc(Cl)c(Cl)c1,2,1,-20,-3,-9,-5
